This is an account of results in PubChem BioAssay.

The nature of assay [1]: E. coli DRC41 culture turbidity changes, primary screen, E. coli filamentation inducer project, strain DRC41, OD650, 48 h (AID 1152).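 Note: E. coli MC1000 strain DRC41 lacking acrAB efflux pump and sulA.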 The settings on record: E. coli DRC41 (acrAB sulA), higher = more signal, called active from +8 up or from −8 down.
Assay [2] is described as follows: small-molecule binders of probe aLefty1, primary screen, biochemical, small-molecule microarray, 635/667 nm fluorescence (AID 1153).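 Note: score merges spot fluorescence with signal-to-noise ratio from the scanned slide images.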 The settings on record: higher = more signal.
The nature of assay [3]: PSAC antagonists in infected red cells, primary screen, cell-based, P. falciparum Indochina, OD700, 1 h (AID 1154). The note with it: P. falciparum Indochina infected RBC osmotic lysis, higher = more signal, called active from +8 up or from −8 down.
Assay [4] in a line: PSAC antagonists in infected red cells, primary screen, cell-based, P. falciparum Indochina, OD700, 2 h (AID 1155).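 Note: lysis reports solute entry through the parasite surface anion channel PSAC; channel blockers reduce lysis of infected cells.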 The note with it: P. falciparum Indochina infected erythrocytes, osmotic lysis OD700; higher = more signal, called active from +8 up or from −8 down.
Assay [5] in a line: osmotic lysis modulators in infected erythrocytes, primary screen, PSAC antagonist project, cell-based, P. falciparum Indochina, OD700, 3 h (AID 1156). The note with it: higher = more signal, called active from +8 up or from −8 down.
Assay [6] can be described thus: PSAC antagonists in infected red cells, primary screen, cell-based, P. falciparum Indochina, OD700, 18 h (AID 1157). The settings on record: P. falciparum Indochina infected erythrocytes, osmotic lysis OD700, 18 h; higher = more signal, called active from +8 up or from −8 down.
Assay [7] in a line: modulators of S6 phosphorylation in cells, primary screen, cell-based, A549, cytoblot, luminescence, serum-stimulated (AID 1158).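 Note: serum-stimulated A549 lung adenocarcinoma cells; signal is phosphorylated S6 detected by cytoblot immunostaining with HRP secondary.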 The settings on record: A549 phospho-S6 cytoblot, 5 h, higher = more signal.
For assay [8], the target named is NADPH oxidase 2 (Homo sapiens) (UniProt P04839). The assay is described as follows: NOX2-dependent H2O2 signal modulators, primary screen, NOX inhibitor project, cell-based, HEK293-NOX2, PMA-stimulated, Amplex Red fluorescence (AID 1159). Note: test concentration not given here. The settings on record: 45 min, higher = more signal, called active from +8 up or from −8 down.
Assay [9] addresses NADPH oxidase 4 (Homo sapiens) (UniProt Q9NPH5). The experiment in a line: NOX4-dependent H2O2 signal modulators, primary screen, NOX inhibitor project, cell-based, HEK293-NOX4, tetracycline-induced, Amplex Red fluorescence (AID 1160). The settings on record: 45 min, higher = more signal, called active from +8 up or from −8 down.
Assay [10] deals with NADPH oxidase 5 (Homo sapiens) (UniProt Q96PH1). The experiment in a line: NOX5-dependent H2O2 signal modulators, primary screen, NOX inhibitor project, cell-based, HEK293-NOX5, Amplex Red fluorescence (AID 1161). The settings on record: HEK293-NOX5, ionomycin, 45 min, higher = more signal.
A short description of assay [11]: A549 cell viability effects, profiling panel, calcein-AM fluorescence, 48 h, basal (AID 1162). Note: test concentration not given here. The settings on record: higher = more signal.
Assay [12] is described as follows: adipocyte viability effects, profiling panel, cell-based, 3T3-L1 adipocytes, calcein-AM fluorescence, 48 h, basal (AID 1163). Note: test concentration not given here. The note with it: 3T3-L1 adipocytes viability, higher = more signal.
A short description of assay [13]: HepG2 cell viability effects, profiling panel, calcein-AM fluorescence, 48 h, basal (AID 1164). Note: test concentration not given here. The note with it: higher = more signal.
Assay [14] is described as follows: MM1S cell viability effects, profiling panel, calcein-AM fluorescence, 48 h, basal (AID 1165).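 Note: viability of MM1S multiple myeloma cells under basal unstimulated conditions; test concentration not given here.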 The note with it: higher = more signal.
The nature of assay [15]: basal RPMI8226 viability, no added stimulus, profiling panel, cell-based, calcein-AM fluorescence, 48 h, PK04 Diversity Set (AID 1166).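 Note: cells grown under basal conditions without added stimulus; test concentration not given here.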 The note with it: RPMI8226 myeloma viability, higher = more signal.
The nature of assay [16]: basal HepG2 mitochondrial membrane potential changes, profiling panel, cell-based, JC-1 fluorescence, 24 h, 100 nL compound (AID 1167). Note: test concentration not given here. The settings on record: higher = more signal.
The nature of assay [17]: basal 3T3-L1 adipocyte mitochondrial potential changes, profiling panel, cell-based, JC-1 fluorescence, 3T3-L1 adipocytes, 24 h, 100 nL compound (AID 1168). Note: test concentration not given here. The settings on record: JC-1 mitochondrial fluorescence, higher = more signal, called active from +8 up or from −8 down.
Assay [18] can be described thus: basal RPMI8226 mitochondrial membrane potential changes, profiling panel, cell-based, JC-1 fluorescence, 24 h, 100 nL compound (AID 1169). Note: test concentration not given here. The settings on record: RPMI8226 myeloma, JC-1 mitochondrial potential fluorescence, higher = more signal.
Assay [19] in a line: basal MM1S mitochondrial membrane potential changes, profiling panel, cell-based, JC-1 fluorescence, 24 h, 100 nL compound (AID 1170). Note: test concentration not given here. The settings on record: higher = more signal.
Assay [20] is described as follows: A549 lung cancer cell viability effects, profiling panel, resazurin fluorescence, 24 h, PK04 Diversity Set (AID 1171). Note: test concentration not given here. The settings on record: higher = more signal, called active from +8 up or from −8 down. (The colour change of resazurin is a common sign of viable cells or microbes.)

Active and inactive are the calls of the source.

NADPH oxidase 5 (Homo sapiens), sequence (Q96PH1 whole entry, looked up): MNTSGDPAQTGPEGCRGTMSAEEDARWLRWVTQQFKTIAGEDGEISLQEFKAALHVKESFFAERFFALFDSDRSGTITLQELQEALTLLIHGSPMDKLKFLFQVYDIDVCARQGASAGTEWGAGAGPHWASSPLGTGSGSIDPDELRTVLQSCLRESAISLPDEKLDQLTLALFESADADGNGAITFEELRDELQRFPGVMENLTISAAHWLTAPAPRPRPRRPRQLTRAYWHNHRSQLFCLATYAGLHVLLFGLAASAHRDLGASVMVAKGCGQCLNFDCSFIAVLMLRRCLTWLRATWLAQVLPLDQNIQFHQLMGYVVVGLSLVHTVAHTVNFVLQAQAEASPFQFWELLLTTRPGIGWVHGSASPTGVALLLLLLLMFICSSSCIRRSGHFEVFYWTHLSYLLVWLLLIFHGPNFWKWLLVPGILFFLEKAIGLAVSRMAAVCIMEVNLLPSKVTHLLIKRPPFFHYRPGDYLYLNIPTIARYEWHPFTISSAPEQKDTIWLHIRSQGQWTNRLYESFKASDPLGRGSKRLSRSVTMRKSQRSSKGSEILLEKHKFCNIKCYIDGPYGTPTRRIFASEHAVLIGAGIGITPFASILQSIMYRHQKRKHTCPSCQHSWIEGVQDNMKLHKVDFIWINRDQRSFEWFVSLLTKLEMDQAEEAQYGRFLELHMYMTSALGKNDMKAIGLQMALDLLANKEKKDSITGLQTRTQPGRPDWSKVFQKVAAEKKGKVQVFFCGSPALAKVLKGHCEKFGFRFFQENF
NADPH oxidase 2 (Homo sapiens), sequence (P04839 whole entry, looked up): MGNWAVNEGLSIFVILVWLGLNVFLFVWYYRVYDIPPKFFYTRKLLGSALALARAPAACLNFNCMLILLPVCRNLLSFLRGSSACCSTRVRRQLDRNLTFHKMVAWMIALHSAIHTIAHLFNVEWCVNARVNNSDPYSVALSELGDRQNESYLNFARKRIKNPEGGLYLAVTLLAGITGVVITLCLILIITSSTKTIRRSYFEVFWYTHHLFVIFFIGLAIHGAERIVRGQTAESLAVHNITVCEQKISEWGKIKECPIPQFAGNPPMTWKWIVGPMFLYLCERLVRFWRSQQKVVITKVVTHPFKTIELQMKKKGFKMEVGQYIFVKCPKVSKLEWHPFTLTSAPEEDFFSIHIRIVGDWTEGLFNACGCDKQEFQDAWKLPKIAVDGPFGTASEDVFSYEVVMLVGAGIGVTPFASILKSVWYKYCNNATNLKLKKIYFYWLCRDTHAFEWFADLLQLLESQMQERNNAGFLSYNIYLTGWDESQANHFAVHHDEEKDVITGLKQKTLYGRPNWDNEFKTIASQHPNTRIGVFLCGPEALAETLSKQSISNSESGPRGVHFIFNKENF
NADPH oxidase 4 (Homo sapiens), sequence (Q9NPH5 whole entry, looked up): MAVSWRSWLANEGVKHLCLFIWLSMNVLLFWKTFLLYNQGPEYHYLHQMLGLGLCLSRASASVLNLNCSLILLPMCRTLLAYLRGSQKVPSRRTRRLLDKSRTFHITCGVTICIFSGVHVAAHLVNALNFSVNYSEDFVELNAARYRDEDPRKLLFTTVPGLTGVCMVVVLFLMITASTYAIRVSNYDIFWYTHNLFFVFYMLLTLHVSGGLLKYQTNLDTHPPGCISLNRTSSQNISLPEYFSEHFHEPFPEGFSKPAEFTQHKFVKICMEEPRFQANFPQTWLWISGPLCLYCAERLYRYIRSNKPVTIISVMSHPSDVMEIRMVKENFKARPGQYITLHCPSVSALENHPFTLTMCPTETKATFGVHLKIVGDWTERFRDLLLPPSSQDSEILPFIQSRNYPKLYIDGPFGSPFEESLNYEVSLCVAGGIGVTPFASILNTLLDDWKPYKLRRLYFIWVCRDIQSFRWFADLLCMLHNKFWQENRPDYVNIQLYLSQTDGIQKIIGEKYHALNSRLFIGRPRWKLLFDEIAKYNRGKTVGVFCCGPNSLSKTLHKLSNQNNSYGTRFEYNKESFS

As to `CC(C)CNC(=O)[C@@H]1c2ccccc2C(=O)N(Cc2cc(C(F)(F)F)cc(C(F)(F)F)c2)[C@H]1c1ccc(CO)cc1`, the z-score is 0.808 (inactive) in assay [1]; 1.52 (inactive) in [3]; 0.0238 (inactive) in assay [4]; 0.173 (inactive) in assay [5]; 0.379 (inactive) in assay [6]; 0.578 in assay [7]. For the same compound, the z-score is 0.753 (inactive) in [8]; -0.815 (inactive) in [9]; 0.86 in assay [10]; 0.099 in [11]; 0.628 in assay [12]; -0.155 in assay [13]. Further, the z-score in assay [14] was 0.37; in [15], -0.754; in [16], 0.363; in [17], -0.861 (inactive); in assay [18], 0.428; in assay [19], 1.25. Also, in [20], the z-score is -0.0372 (inactive). In addition, the composite z-score in assay [2] stood at 0.197.
`CC(C)OC(=O)CC(=O)CC(O)c1ccc(C#N)cc1` (stereo not given): the z-score in assay [1] is 0.567 (inactive); in [3], 1.96 (inactive); in assay [4], -0.344 (inactive); in assay [5], -0.745 (inactive); in assay [6], -1.79 (inactive); in assay [7] it was 1.02. The z-score in assay [8] is 0.574 (inactive); in assay [9], -0.518 (inactive); in assay [10], -0.252; in assay [11], 0.633; in assay [12] it was 0.612; in [13] it was 1.01. The z-score in assay [14] is 0.526; in assay [15], -0.116; in [16], 0.615; in [17] it was 0.497 (inactive); in [18], -0.0971; in assay [19], -1.44. Besides, the z-score in assay [20] was 0.617 (inactive). In assay [2], this compound had a composite z-score of 0.213.
`COCCOC(=O)N1C(=O)[C@@]2(c3ccccc31)[C@H](C(=O)Nc1nc3ccccc3s1)[C@H]1C(=O)O[C@H](c3ccccc3)[C@H](c3ccccc3)N1[C@@H]2c1ccc(OCCO)cc1`: the z-score in assay [1] was 0.258 (inactive); in [3], 4.45 (inactive); in assay [4], 1.76 (inactive); in assay [5], 0.505 (inactive); in assay [6], 1.63 (inactive); in assay [7], 0.44. Besides, the z-score is -0.207 (inactive) in assay [8]; 0.842 (inactive) in [9]; 2.22 in assay [10]; -0.257 in assay [11]; 1.73 in assay [12]; -1.23 in [13]. Further, the z-score is -2.13 in assay [14]; -1.62 in assay [15]; -3.14 in assay [16]; 1.68 (inactive) in [17]; -0.806 in [18]; -1.57 in [19]. Also, the z-score in assay [20] is 0.18 (inactive). This compound gave a composite z-score in assay [2] of 0.258.
Regarding `O=C1O[C@H](c2ccccc2)[C@H](c2ccccc2)N2[C@H]1[C@@H](C(=O)O)[C@]1(C(=O)Nc3ccc(C#CC4(O)CCCCCC4)cc31)[C@H]2c1ccc(OCCO)cc1`, the z-score is -1.21 (inactive) in assay [1]; 1.14 (inactive) in assay [3]; -0.795 (inactive) in [4]; -9.96 (active) in assay [5]; -0.71 (inactive) in assay [6]; -0.424 in assay [7]. Further, the z-score in [8] is 2.71 (inactive); in [9], -0.335 (inactive); in assay [10], 1.25; in [11], 0.82; in assay [12], 0.287; in assay [13] it was 0.293. Besides, the z-score is -1.99 in assay [14]; -0.216 in assay [15]; -1.82 in [16]; -1.07 (inactive) in assay [17]; -0.559 in assay [18]; -0.683 in [19]. Also, in [20], the z-score is -0.0693 (inactive). Further, the composite z-score in assay [2] was -0.031.
`COc1ccc(NN2C(C(O)c3ccc(OC)c(OCc4ccccc4)c3)C=CC3C(=O)N(C4CCCCC4)C(=O)C32)cc1` (stereo not given): the z-score in assay [1] was 0.678 (inactive); in [3], 4.41 (inactive); in assay [4], 1.38 (inactive); in assay [5] it was 0.31 (inactive); in assay [6] it was 1 (inactive); in [7] it was 0.0173. Moreover, the z-score in [8] is -0.195 (inactive); in assay [9] it was -1.96 (inactive); in [10], -0.604; in [11], 0.412; in assay [12], -0.714; in assay [13], 0.337. The z-score in [14] is -0.257; in assay [15], 0.0417; in assay [16], 0.348; in [17], 0.353 (inactive); in assay [18], 0.0161; in assay [19] it was -1.33. The z-score in assay [20] is 0.817 (inactive). This compound yielded a composite z-score in assay [2] of 0.32.
